PubChem BioAssay (Tox21)
Values joined by “and” are separate entries in the source; they are usually repeats but may differ in a detail not shown here. Equal values may be shown once. A number with no mark means an inactive call. Records with an inconclusive call do not appear. A call without a number means that no potency is given here. Active and inactive are the calls of the source. Unless noted, calls come from the whole dose curve; as a rule, active = well fitted curve in the direction sought with a large enough effect in the repeat runs; inconclusive = weak or mixed curves; inactive = no such curve, though single readings can be large; an effect the other way counts as inactive or inconclusive.

Assays:
[1] = qHTS assay to identify small molecule agonists of the hypoxia (HIF-1) signaling pathway - cell viability counter screen (AID 1224844; calls by dose curve; note: nearly all actives have a fitted effect of over 50% in size)
Procedure, shortened: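 HRE-bla ME-180 cells, 2,000/well in 0.5% dialyzed FBS medium, treated 17 h at 37C with compounds. Viability read in the same wells as the bla reporter, by CellTiter-Glo luminescence after 30 min at room temperature.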

[2] = qHTS assay to identify small molecule agonists of H2AX (AID 1224845; active = well fitted activation curve with a large enough effect in the signal ratio in the repeat runs, not every such curve was filed as active; the % refers to the signal ratio)
Procedure, shortened: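 Phospho-H2AX Ser139 measured by HTRF (ex 320 nm; em 665 and 620 nm) after 24 hr antibody incubation. Compounds, 15 concentrations, 0.76% DMSO, were applied to CHO-K1 cells for 3hr at 37C before lysis.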

[3] = qHTS assay to identify small molecule agonists of the hypoxia (HIF-1) signaling pathway (AID 1224846; active = well fitted activation curve with a large enough effect in the signal ratio in the repeat runs, not every such curve was filed as active; the % refers to the signal ratio)
Procedure, shortened: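 HRE-bla ME-180 beta-lactamase reporter cells in medium with 0.5% dialyzed FBS, pre-incubated 5 h then exposed to compounds 17 h at 37C, 5% CO2; reporter induction read with CCF4-AM FRET substrate.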

[4] = qHTS assay to identify small molecule agonists of H2AX - cell viability counter screen (AID 1224847; calls by dose curve; note: nearly all actives have a fitted effect of over 30% in size; note: potency is the fitted concentration of half-maximal effect)
Procedure, shortened: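 Cytotoxicity counter screen in wild-type CHO-K1 cells: a 3 hr compound treatment at 37C across 15 concentrations, followed by CellTiter-Glo luminescence to gauge viable cells.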

[5] = qHTS RealTime-Glo MT Cell Viability Assay in HepG2 cells - 24 hour (AID 1224867); note: nearly all actives have a fitted effect of over 50% in size
Procedure, shortened: (§1)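 HepG2 cells (600/well) were dispensed with RealTime-Glo reagents, incubated 5 h at 37 °C, then treated with compounds in DMSO for up to 40 h. Nonlytic NanoLuc luminescence reflecting viable cells was read at each stated time point.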

[6] = A CellTox Green Cytotoxicity Assay to monitor cytotoxicity in HEK293 cells - 0 hour (AID 1224869); note: nearly all actives have a fitted effect of over 50% in size
Procedure, shortened: (§2)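 HEK293 cells, 600/well, were preincubated 5 hours and then exposed to compounds at 37 C for up to 40 hours. A cell-impermeant cyanine dye staining dead-cell DNA was read by fluorescence at 0, 8, 16, 24, 32 and 40 h time points.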

[7] = qHTS RealTime-Glo MT Cell Viability Assay in HepG2 cells - 40 hour (AID 1224870); note: nearly all actives have a fitted effect of over 50% in size
Procedure, shortened: (§3)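 Real-time viability: cells seeded at 600 per well together with NanoLuc and cell-permeant prosubstrate, compounds added after 5 h incubation. Luminescence tracked at 0, 8, 16, 24, 32 and 40 h of exposure.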

[8] = A CellTox Green Cytotoxicity Assay to monitor cytotoxicity in HEK293 cells - 40 hour (AID 1224871); note: nearly all actives have a fitted effect of over 45% in size
Procedure, shortened: as §2

[9] = qHTS RealTime-Glo MT Cell Viability Assay in HEK293 cells - 16 hour (AID 1224872)
Procedure, shortened: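 HEK293 cells seeded with NanoLuc/prosubstrate reagent, rested 5 h at 37 C, then dosed and kept at 37 C up to 40 h. Nonlytic real-time luminescence from viable cells read at 0, 8, 16, 24, 32 and 40 h.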

[10] = qHTS RealTime-Glo MT Cell Viability Assay in HepG2 cells - 8 hour (AID 1224873); note: nearly all actives have a fitted effect of over 55% in size
Procedure, shortened: as §3

[11] = qHTS RealTime-Glo MT Cell Viability Assay in HEK293 cells - 40 hour (AID 1224874); details: RealTime-Glo luminescence; max response: stronger effect = lower value; note: nearly all actives have a fitted effect of over 50% in size
Procedure, shortened: (§4)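 600 cells/well were plated with the nonlytic NanoLuc/prosubstrate reagent, pre-incubated 5 h, then given 23 nL of compound in DMSO. Incubation at 37 C for 40 h, with luminescence from viable-cell-reduced substrate read repeatedly from 0 h.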

[12] = A CellTox Green Cytotoxicity Assay to monitor cytotoxicity in HEK293 cells - 24 hour (AID 1224875); note: nearly all actives have a fitted effect of over 45% in size
Procedure, shortened: as §2

[13] = A CellTox Green Cytotoxicity Assay to monitor cytotoxicity in HepG2 cells - 16 hour (AID 1224876); note: nearly all actives have a fitted effect of over 45% in size
Procedure, shortened: (§5)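 HepG2 cells, 600/well, preincubated 5 h with CellTox Green dye, then exposed to Tox21 compounds in DMSO at 37 C for up to 40 h. Dead-cell DNA fluorescence read at the indicated time point.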

[14] = qHTS RealTime-Glo MT Cell Viability Assay in HepG2 cells - 32 hour (AID 1224877); note: nearly all actives have a fitted effect of over 55% in size
Procedure, shortened: as §1

[15] = A CellTox Green Cytotoxicity Assay to monitor cytotoxicity in HepG2 cells - 24 hour (AID 1224878); note: nearly all actives have a fitted effect of over 45% in size
Procedure, shortened: as §5

[16] = A CellTox Green Cytotoxicity Assay to monitor cytotoxicity in HepG2 cells - 40 hour (AID 1224879); note: nearly all actives have a fitted effect of over 40% in size
Procedure, shortened: as §5

[17] = qHTS RealTime-Glo MT Cell Viability Assay in HEK293 cells - 0 hour (AID 1224880)
Procedure, shortened: as §4

[18] = qHTS assay to identify small molecule antagonists of the estrogen related receptor (ERR) signaling pathway from Tox21 library (AID 1224848); note: nearly all actives have a fitted effect of over 50% in size
Procedure, shortened: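 Reading was by luminescence 30 min after ONE-Glo addition. Before that, ERR cells at 2,000 per well had rested 6 h at 37 C/5% CO2 and then received pin-tooled compounds in DMSO for 18 h at 37 C.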

[19] = qHTS assay to identify small molecule agonists of the estrogen related receptor (ERR) signaling pathway from Tox21 library (AID 1224849; calls by dose curve; note: nearly all actives have a fitted effect of over 15% in size); details: ERR reporter cell line, ONE-Glo luciferase, 18 h; at 42.5 µM (top of the series)
Procedure, shortened: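 ERR reporter cells (NTP line) pre-incubated 6 hours at 37 C, then exposed to compounds for 18 hours at 37 C. ONE-Glo luciferase luminescence was read after 30 minutes at room temperature.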

Row | SMILES | Potency [1] | Potency [2] | outcome [3] | Potency [4] | Potency [5] | Potency [6] | Potency [7] | Potency [8] | Potency [9] | Potency [10] | max response [11] | Potency [12] | Potency [13] | Potency [14] | Potency [15] | Potency [16] | Potency [17] | Potency [18] | activity change, positive = activation [19]
1 | O=C1O[C@H]([C@@H](O)CO)C(O)=C1O | inactive | inactive | inactive | inactive | inactive | inactive | inactive | inactive | inactive | inactive | 5.34% [middle of 5 runs] | inactive | inactive | inactive | inactive | inactive | inactive |  | 
2 | CC(=O)C(=O)O | inactive | inactive | inactive | inactive | inactive | inactive | inactive | inactive | inactive | inactive | -1.91% and -9.51% and -2.01% | inactive | inactive | inactive | inactive | inactive | inactive |  | 
3 | O=C(Nc1ncc([N+](=O)[O-])s1)c1cccs1 | inactive | inactive |  | 24.7 µM (active) | inactive | inactive | inactive | inactive | inactive | inactive | -20.9% | inactive | inactive | inactive | inactive | inactive | inactive | inactive | 14.6% (active)
4 | CN(N=O)C(=O)N[C@@H]1[C@@H](O)[C@H](O)[C@@H](CO)O[C@@H]1O | inactive | inactive | inactive | inactive | inactive | inactive | inactive | inactive | inactive | inactive | 1.13% and 4.9% and 1.17% | inactive | inactive | inactive | inactive | inactive | inactive |  | 
